Each structure is given as a SMILES string. This is part of a sample that, as a whole, favours compounds with a hit. Of some 83,000 tested, about 20% had one in any assay.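 How to read the values: 0–100, growth inhibition (40 = 60% inhibited); 0, no net growth; -100 to 0, cell death (-40 = 40% of starting cells died; -100 = all dead).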 Active and inactive are the calls of the source. How the source made its calls: active means growth percent below 10; inactive means the rest.

In the first assay the test system is HCC-2998 colon. The experiment in a line: NCI-60 one-dose screen, 48 h (100 = growth as untreated, 0 = no growth, -100 = all killed). The following applies: 10 µM unless noted.
As to `O=[N+]([O-])c1ccc(Sc2nc(Cl)nc(NC3CCCC3)n2)cc1`, the growth is -86.5% [100 µM] (active).
On the same count and under the same terms, the figure for `Cc1c(C(N)=O)sc2ncn(CC(=O)NN=C3CCCCC3)c(=O)c12` is 106% (inactive); for `CC1=C(O)C(=O)CC1` it is 99.7% (inactive).
With `CCOC(=O)C1C(=O)C=C(c2cc(OC)c(OC)c(OC)c2)CC1c1sc(N(C)Cc2ccccc2)nc1Cl` (stereo unspecified), the growth was 105% (inactive).
The same measure, in the same setting: in the case of `COc1cc(C2CC(c3ccccc3)=NN2C=O)ccc1Oc1nc2c(c(=O)n(C)c(=O)n2C)n1C` (stereo unspecified) it was 77.6% (inactive); in that of `O/N=C1\c2ccccc2-c2ccc(Br)cc21`, 102% (inactive); in that of `COc1ccc2c(c1)OC1=C(C(=O)OC1)C2c1cc(OC)c2c(c1)OCCO2` (stereo unspecified), 23% (inactive).
On the same count and under the same terms, the figure for `CN1CCC2(CC1)N=C(SCC(=O)Nc1cnc3ccccc3c1)C(c1ccc(Br)cc1)=N2` is -51.3% (active).
Same read-out and setting: in the case of `Clc1ccc(C2=NN[C@H](c3cn(-c4ccccc4)nc3-c3ccccc3)C2)cc1` it was 90.7% (inactive); in that of `COc1cc(C)c(Cl)cc1C1=NN(c2ccc(S(N)(=O)=O)cc2)C(/C=C/c2ccccc2)C1` (stereo unspecified), 74.9% (inactive); in that of `Clc1ccc(-c2cnc3nonc3n2)s1`, 109% (inactive).
As to `COc1ccc(C(=O)N2N=C(c3ccc(F)cc3)CC2c2cn(-c3ccccc3)nc2-c2ccccc2)cc1` (stereo unspecified), the growth was 85.7% (inactive).
On the same count and under the same terms, the figure for `CN(C)c1ccc(C2(Cl)c3ccccc3N(C)c3ccccc32)cc1` is 77.4% (inactive).
Consider `COc1cc2c(cc1OC)-c1cc(OC)c(OC)cc1C(CN(C)C)C2` (stereo unspecified), for which the growth was 85.6% [100 µM] (inactive).
With `CCOC(=O)C1OC2(CCCC2)OC1C(=O)OCC` (stereo unspecified), the growth was 104% (inactive).
In the case of `CCCCCCCCCCCCCCCCCC(=O)[O][Sn]([CH2]CCC)([CH2]CCC)[CH2]CCC`, the growth was -99.1% (active).
On the same count and under the same terms, the figure for `FC(F)(F)c1nn[nH]n1` is 98.1% (inactive); for `COc1cc(OC)c(Cl)cc1N` it is 106% (inactive); for `O=C1N(Cc2ccccc2Cl)c2ccccc2C12NN=C(c1ccccc1)S2` (stereo unspecified) it is 73.7% (inactive).
On the same count and under the same terms, the figure for `N/C(=N\OC(=O)c1ccccc1)C(Cc1ccccc1)C(=O)NOC(=O)c1ccccc1` (stereo unspecified) is 96.4% (inactive); for `Nc1ccc(C2=NNC(=O)Cc3cc4c(cc32)OCCO4)cc1Cl` it is 61.9% (inactive); for `COc1ccc2nc3ccccc3c(NCc3ccc(Cl)cc3)c2c1` it is -87.6% (active).
Regarding `O=C(NCCN1CCCCC1)n1cc(-c2ccncc2)c(-c2ccc(Cl)c(O)c2)n1`, the growth is 113% (inactive).
Same read-out and setting: the figure for `CC(=O)N1N=C(C2C(=O)N(C)C(=O)N(C)C2=O)CC1c1ccccc1C(=O)O` (stereo unspecified) is 113% (inactive); for `c1cc(C2CCCCC2)ccc1-c1cnc2nonc2n1` it is 8.72% (active).
Still for that read-out and setting: the figure for `COc1ccc(-c2nc3c(c(-c4ccc(Cl)cc4)nn3-c3ccccc3)c(-c3ccc(O)cc3)c2C#N)cc1` is 70.3% (inactive).
Take `c1ccc(-c2nnn(-c3ccccc3)n2)cc1`: the growth is 107% (inactive).
For the compound `CC(C)c1nc2ccccc2n1CC(=O)N/N=C/c1cccc(O)c1`, the growth was 104% (inactive).
Regarding `N#Cc1ccc(-c2ccc(-c3cccs3)o2)cc1F`, the growth was 91.5% (inactive).
On the same count and under the same terms, in the case of `CCN1C(=O)N(CC)C2C1NN=c1s/c(=C\c3ccco3)c(=O)n12` (stereo unspecified) it was 23% (inactive); in that of `O=C(O)C(CCc1ccccc1)NCc1ccccc1` (stereo unspecified), 97.2% (inactive).
Regarding `CN1C2CCC1/C(=C\c1ccc(Cl)cc1)C(=O)/C2=C/c1ccc(Cl)cc1`, the growth is 112% (inactive).
For `ClC1(Cl)C2CCCCCCC21` (stereo unspecified), the growth is 114% (inactive).

For a further assay, the system named is KM12 colon. The description is as above. The following applies: 10 µM unless noted.
As to `O=[N+]([O-])c1ccc(Sc2nc(Cl)nc(NC3CCCC3)n2)cc1`, the growth was -96.9% [100 µM] (active).
In the case of `Cc1c(C(N)=O)sc2ncn(CC(=O)NN=C3CCCCC3)c(=O)c12`, the growth was 115% (inactive).
With `CC1=C(O)C(=O)CC1`, the growth is 104% (inactive).
Consider `CCOC(=O)C1C(=O)C=C(c2cc(OC)c(OC)c(OC)c2)CC1c1sc(N(C)Cc2ccccc2)nc1Cl` (stereo unspecified), for which the growth was 93.6% (inactive).
The same measure, in the same setting: in the case of `COc1cc(C2CC(c3ccccc3)=NN2C=O)ccc1Oc1nc2c(c(=O)n(C)c(=O)n2C)n1C` (stereo unspecified) it was 74.7% (inactive); in that of `O/N=C1\c2ccccc2-c2ccc(Br)cc21`, 115% (inactive); in that of `COc1ccc2c(c1)OC1=C(C(=O)OC1)C2c1cc(OC)c2c(c1)OCCO2` (stereo unspecified), 2.33% (active).
The same measure, in the same setting: the figure for `CN1CCC2(CC1)N=C(SCC(=O)Nc1cnc3ccccc3c1)C(c1ccc(Br)cc1)=N2` is 41.6% (inactive); for `Clc1ccc(C2=NN[C@H](c3cn(-c4ccccc4)nc3-c3ccccc3)C2)cc1` it is 74% (inactive); for `COc1cc(C)c(Cl)cc1C1=NN(c2ccc(S(N)(=O)=O)cc2)C(/C=C/c2ccccc2)C1` (stereo unspecified) it is 34.8% (inactive).
As to `Clc1ccc(-c2cnc3nonc3n2)s1`, the growth was 77.1% (inactive).
The same measure, in the same setting: the figure for `CN1C(=O)NC(Cc2c[nH]c3c(Cl)cccc23)C1=O` (stereo unspecified) is 96.6% (inactive); for `COc1ccc(C(=O)N2N=C(c3ccc(F)cc3)CC2c2cn(-c3ccccc3)nc2-c2ccccc2)cc1` (stereo unspecified) it is 50.6% (inactive); for `CN(C)c1ccc(C2(Cl)c3ccccc3N(C)c3ccccc32)cc1` it is 36.7% (inactive).
Same read-out and setting: in the case of `CC(=O)c1ccc(Br)c([N+](=O)[O-])c1` it was 107% (inactive).
Still for that read-out and setting: the figure for `Cc1ccc(C(=O)CC(=O)C(F)(F)C(F)(F)C(F)(F)F)s1` is 112% (inactive); for `COc1cc2c(cc1OC)-c1cc(OC)c(OC)cc1C(CN(C)C)C2` (stereo unspecified) it is 82.1% [100 µM] (inactive); for `CCOC(=O)C1OC2(CCCC2)OC1C(=O)OCC` (stereo unspecified) it is 104% (inactive).
In the case of `CCCCCCCCCCCCCCCCCC(=O)[O][Sn]([CH2]CCC)([CH2]CCC)[CH2]CCC`, the growth was -96.2% (active).
Still for that read-out and setting: the figure for `FC(F)(F)c1nn[nH]n1` is 99.6% (inactive).
Still for that read-out and setting: the figure for `COc1cc(OC)c(Cl)cc1N` is 107% (inactive).
The same measure, in the same setting: in the case of `O=C1N(Cc2ccccc2Cl)c2ccccc2C12NN=C(c1ccccc1)S2` (stereo unspecified) it was 50.8% (inactive); in that of `N/C(=N\OC(=O)c1ccccc1)C(Cc1ccccc1)C(=O)NOC(=O)c1ccccc1` (stereo unspecified), 24.2% (inactive); in that of `Nc1ccc(C2=NNC(=O)Cc3cc4c(cc32)OCCO4)cc1Cl`, 16% (inactive).
As to `COc1ccc2nc3ccccc3c(NCc3ccc(Cl)cc3)c2c1`, the growth was 40.1% (inactive).
Still for that read-out and setting: in the case of `COC1(OC)C2(Cl)CCC1(Cl)C(Cl)=C2Cl` it was 106% (inactive).
Still for that read-out and setting: the figure for `O=C(NCCN1CCCCC1)n1cc(-c2ccncc2)c(-c2ccc(Cl)c(O)c2)n1` is 102% (inactive); for `CC(=O)N1N=C(C2C(=O)N(C)C(=O)N(C)C2=O)CC1c1ccccc1C(=O)O` (stereo unspecified) it is 114% (inactive).
On the same count and under the same terms, the figure for `c1cc(C2CCCCC2)ccc1-c1cnc2nonc2n1` is 14.2% (inactive); for `COc1ccc(-c2nc3c(c(-c4ccc(Cl)cc4)nn3-c3ccccc3)c(-c3ccc(O)cc3)c2C#N)cc1` it is 34.4% (inactive); for `c1ccc(-c2nnn(-c3ccccc3)n2)cc1` it is 107% (inactive).
As for `CC(C)c1nc2ccccc2n1CC(=O)N/N=C/c1cccc(O)c1`, the growth is 103% (inactive).
On to `N#Cc1ccc(-c2ccc(-c3cccs3)o2)cc1F`, for which the growth was 83.2% (inactive).
Still for that read-out and setting: in the case of `CCN1C(=O)N(CC)C2C1NN=c1s/c(=C\c3ccco3)c(=O)n12` (stereo unspecified) it was 15.9% (inactive); in that of `O=C(O)C(CCc1ccccc1)NCc1ccccc1` (stereo unspecified), 100% (inactive); in that of `CN1C2CCC1/C(=C\c1ccc(Cl)cc1)C(=O)/C2=C/c1ccc(Cl)cc1`, 54.3% (inactive).
On to `Cc1cccc(/C=N/n2c(-c3ccc(Cl)cc3)nc3c(Br)cc(Br)cc3c2=O)c1`, for which the growth was 52.4% (inactive).
The same measure, in the same setting: the figure for `ClC1(Cl)C2CCCCCCC21` (stereo unspecified) is 109% (inactive).

These data come from PubChem BioAssay (NCI).
